Test results as given in PubChem BioAssay.
Unmarked numbers belong to inactive results. Entries that show only a call come without a potency. For some of these results: Potency and affinity values are given separately. Calls of active or inactive are those of the source. Unless noted, the rule behind the calls is not given here.

How the values were obtained:
[1] = human hepatoma cell viability loss – ATP luminescence, cytotoxicity control for P. falciparum antimalarial project, primary screen (AID 2303;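 active = inhibition above 50%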); conditions: HepG2 viability, 24-48 h, at 10 µM, active compounds read high
[2] = target: L-lactate dehydrogenase (Plasmodium falciparum (isolate CDC / Honduras)) (UniProt Q27743); assay: PfLDH activity inhibition – cell lysate, 3D7 strain, counter-screen for P. falciparum growth inhibition project (AID 2304); conditions: P. falciparum 3D7 crude extract, LDH APAD/NBT absorbance; at 2 µM; active compounds read high
[3] = inhibition of 3D7 malaria parasite growth – strain 3D7 (AID 2306); conditions: P. falciparum 3D7 erythrocytic growth, LDH absorbance, 72 h; at 2 µM; active compounds read high
[4] = target: Calcium-dependent protein kinase 1 (Plasmodium falciparum (isolate 3D7)) (UniProt P62344); assay: PfCDPK1 kinase inhibitors, biochemical, TCAMS library (AID 1159585; cut-off not given, nearly all actives have IC50 up to about 0.98 µM;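 note: inhibitors leave more ATP so luminescence rises with inhibition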); conditions: recombinant PfCDPK1, Kinase-Glo ATP depletion luminescence
[5] = target: Plasmodium falciparum protein kinase 6 (PK6, PF3D7_1337100) (UniProt Q8IDW1); assay: PfPK6 kinase inhibitors, biochemical, TCAMS library (AID 1159586); conditions: recombinant PfPK6, Kinase-Glo ATP depletion luminescence
[6] = target: Protein kinase 7 (PK7), Plasmodium falciparum 3D7 (PF3D7_0213400) (UniProt Q7YTF7); assay: inhibition of Plasmodium PK7 catalytic activity – biochemical, TCAMS antimalarial set, Kinase-Glo luminescence (AID 1159587); conditions: recombinant PfPK7, Kinase-Glo ATP depletion luminescence
[7] = target: Calcium-dependent protein kinase 4 (Plasmodium falciparum (isolate 3D7)) (UniProt Q8IBS5); assay: PfCDPK4 kinase inhibitors, biochemical, TCAMS library (AID 1159588; cut-off not given, nearly all actives have IC50 up to about 0.91 µM); conditions: recombinant PfCDPK4, Kinase-Glo ATP depletion luminescence
[8] = antimalarial activity against Dd2 strain (AID 2302;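 active = growth inhibition above 50% at the single 2 µM test dose, taken to imply half-maximal potency below 2 µM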); conditions: P. falciparum Dd2 in RBCs, LDH growth readout, 72 h; at 2 µM; active compounds read high

Chain of Plasmodium falciparum protein kinase 6 (PK6, PF3D7_1337100) (Q8IDW1 1-305): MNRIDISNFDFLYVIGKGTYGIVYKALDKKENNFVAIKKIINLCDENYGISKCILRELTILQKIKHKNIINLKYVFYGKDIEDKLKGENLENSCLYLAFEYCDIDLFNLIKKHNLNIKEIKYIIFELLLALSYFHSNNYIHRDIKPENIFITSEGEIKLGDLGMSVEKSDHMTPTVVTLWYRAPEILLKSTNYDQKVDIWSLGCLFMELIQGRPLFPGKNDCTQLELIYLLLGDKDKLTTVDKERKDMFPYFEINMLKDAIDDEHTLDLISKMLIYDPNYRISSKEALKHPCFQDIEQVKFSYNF
Chain of Calcium-dependent protein kinase 1 (Plasmodium falciparum (isolate 3D7)) (P62344 whole entry, looked up): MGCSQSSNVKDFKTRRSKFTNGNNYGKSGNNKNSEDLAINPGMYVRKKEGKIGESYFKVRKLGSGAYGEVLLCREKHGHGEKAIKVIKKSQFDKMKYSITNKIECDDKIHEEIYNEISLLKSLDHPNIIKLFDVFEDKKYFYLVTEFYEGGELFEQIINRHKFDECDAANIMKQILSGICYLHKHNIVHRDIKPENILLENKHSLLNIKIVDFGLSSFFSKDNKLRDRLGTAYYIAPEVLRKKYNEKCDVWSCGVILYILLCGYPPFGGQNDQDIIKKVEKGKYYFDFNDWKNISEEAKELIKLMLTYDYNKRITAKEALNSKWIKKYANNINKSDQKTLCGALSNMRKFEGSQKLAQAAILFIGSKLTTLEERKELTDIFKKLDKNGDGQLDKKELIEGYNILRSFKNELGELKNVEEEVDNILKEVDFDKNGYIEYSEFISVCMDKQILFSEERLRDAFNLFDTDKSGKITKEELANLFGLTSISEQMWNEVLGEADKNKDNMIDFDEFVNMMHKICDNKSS
Chain of Calcium-dependent protein kinase 4 (Plasmodium falciparum (isolate 3D7)) (Q8IBS5 whole entry, looked up): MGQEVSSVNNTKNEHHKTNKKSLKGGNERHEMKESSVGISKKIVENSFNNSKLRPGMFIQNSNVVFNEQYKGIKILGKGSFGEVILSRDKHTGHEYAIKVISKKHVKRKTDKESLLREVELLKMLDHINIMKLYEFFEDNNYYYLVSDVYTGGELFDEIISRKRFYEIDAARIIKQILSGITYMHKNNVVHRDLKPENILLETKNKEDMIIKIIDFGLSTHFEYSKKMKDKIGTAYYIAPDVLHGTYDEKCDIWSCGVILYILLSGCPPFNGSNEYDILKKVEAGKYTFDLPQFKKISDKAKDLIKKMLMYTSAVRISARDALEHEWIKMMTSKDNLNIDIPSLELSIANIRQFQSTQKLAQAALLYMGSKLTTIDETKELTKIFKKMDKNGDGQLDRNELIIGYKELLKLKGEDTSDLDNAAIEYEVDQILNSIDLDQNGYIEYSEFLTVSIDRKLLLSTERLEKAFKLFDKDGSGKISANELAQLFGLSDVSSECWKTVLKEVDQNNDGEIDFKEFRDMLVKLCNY
Chain of L-lactate dehydrogenase (Plasmodium falciparum (isolate CDC / Honduras)) (Q27743 whole entry, looked up): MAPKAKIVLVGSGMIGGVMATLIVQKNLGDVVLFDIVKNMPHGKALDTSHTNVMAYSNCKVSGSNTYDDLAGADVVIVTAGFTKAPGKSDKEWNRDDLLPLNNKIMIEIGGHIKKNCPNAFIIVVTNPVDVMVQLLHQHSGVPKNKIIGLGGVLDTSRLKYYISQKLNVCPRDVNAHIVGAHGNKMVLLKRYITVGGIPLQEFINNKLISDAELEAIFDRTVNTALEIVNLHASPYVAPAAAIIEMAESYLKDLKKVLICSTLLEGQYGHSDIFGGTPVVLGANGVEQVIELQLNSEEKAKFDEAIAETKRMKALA
Chain of Protein kinase 7 (PK7), Plasmodium falciparum 3D7 (PF3D7_0213400) (Q7YTF7 1-343): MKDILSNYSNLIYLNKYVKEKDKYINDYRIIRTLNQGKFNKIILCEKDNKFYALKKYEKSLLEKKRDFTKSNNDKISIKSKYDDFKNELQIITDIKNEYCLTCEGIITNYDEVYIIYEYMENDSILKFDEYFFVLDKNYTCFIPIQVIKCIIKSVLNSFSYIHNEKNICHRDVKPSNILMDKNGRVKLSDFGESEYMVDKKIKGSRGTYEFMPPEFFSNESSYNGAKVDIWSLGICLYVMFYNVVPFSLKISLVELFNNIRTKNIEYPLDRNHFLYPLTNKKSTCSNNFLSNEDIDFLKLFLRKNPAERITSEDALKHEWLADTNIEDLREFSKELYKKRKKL

| Structure (SMILES) | inhibition [1] | inhibition [2] [%] | growth inhibition [3] | outcome [4] | outcome [5] | outcome [6] | outcome [7] | growth inhibition [8] |
| --- | --- | --- | --- | --- | --- | --- | --- | --- |
| O=C(Nc1nccs1)c1sc2ccccc2c1O | -2% | -1 | 96% (active) | inactive | inactive | inactive | inactive | – |
| CCn1c(-c2nonc2N)nc2c(-c3cc4ccccc4s3)ncc(C(=O)N3CCC(N)C3)c21 (centres undefined) | 99% (active) | 5 | 98% (active) | inactive | inactive | inactive | – | 66% (active) |
| N#Cc1ccc(C(=O)Nc2cc(-c3cccc(O)c3)cc3[nH]ncc23)cc1 | 15% | -1 | 90% (active) | inactive | inactive | inactive | – | 79% (active) |
| O=C(O)c1ccc(-c2cnc3ccc(NC4CCC(O)CC4)nn23)cc1 (centres undefined) | 9% | 3 | 98% (active) | inactive | inactive | – | inactive | 90% (active) |
| COc1ccc(NC(=O)c2ccc(-c3cccc(OCc4ccccc4)c3)cc2)cc1N1CCN(C)CC1 | 29% | -1 | 85% (active) | inactive | inactive | inactive | inactive | – |
| Clc1ccc(C=NNc2ccnc3cc(Cl)ccc23)cc1 | – | -3 | – | inactive | inactive | inactive | inactive | – |
| Nc1nc2ccc(CNc3ccc(C(=O)N[C@@H](CCC(=O)O)C(=O)O)cc3)cc2c(=O)[nH]1 | 2% | 3 | 96% (active) | inactive | inactive | inactive | inactive | – |
| CN(C)Cc1cccc(-c2ccc(NC(=O)c3ccc4c(=O)n(Cc5cnn(C)c5)cnc4c3)cc2)c1 | 12% | 2 | 80% (active) | inactive | inactive | inactive | inactive | – |
| COc1c(C2CCN(CCCCNC(=O)C=Cc3ccccc3C(F)(F)F)CC2)ccc2c1CCCC2 | 98% (active) | -3 | 96% (active) | inactive | inactive | inactive | inactive | – |
| c1ccc2c3c([nH]c2c1)C(c1ccc2c(c1)CCO2)N(c1ncnc(N2CCN(CCCN4CCOCC4)CC2)n1)CC3 (centres undefined) | 37% | -2 | 80% (active) | inactive | inactive | inactive | inactive | – |
| COc1cc(Nc2nccc(-c3c(-c4cccc(NC(=O)c5c(F)cccc5F)c4)nn4ncccc34)n2)cc(OC)c1OC | 96% (active) | 1 | 98% (active) | inactive | inactive | inactive | – | 97% (active) |
| Cc1cccc(Cn2ccc3c(N)nc(N)nc32)c1 | – | 5 | 82% (active) | inactive | inactive | inactive | inactive | – |
| Cc1ccccc1Cn1ccc2c3c(N)nc(N)nc3ccc21 | – | -4 | 100% (active) | inactive | inactive | inactive | inactive | – |
| C[C@H]1CN(Cc2ccc(-c3cccc(CNC(=O)c4cccc(C(=O)c5ccc(Cl)c(Cl)c5)c4)c3)s2)CCN1 | 3% | 3 | 99% (active) | inactive | inactive | inactive | inactive | – |
| CS(=O)(=O)Cc1ccc(Nc2ncc(Cl)c(Nc3cccnc3C(N)=O)n2)cc1 | 54% (active) | -4 | 97% (active) | inactive | – | inactive | inactive | 97% (active) |
| O=C(Nc1ccccc1)Nc1cccc(-c2nn3c(OCCN4CCCC4)cccc3c2-c2ccncc2)c1 | 30% | 4 | 102% (active) | inactive | inactive | inactive | – | 98% (active) |
| O=C(Nc1ccc(OC2CCN(CC3CC3)CC2)c(Cl)c1)c1ccc2ncccc2c1 | 19% | -2 | 84% (active) | inactive | inactive | inactive | inactive | – |
| Fc1ccccc1C=NNc1ccnc2cc(Cl)ccc12 | – | -2 | – | inactive | inactive | inactive | inactive | – |
| CCc1cc2c3c(N)nc(N)nc3ccc2n1C(C)(C)C | – | -11 | 99% (active) | inactive | inactive | inactive | inactive | – |
| COc1ccc(N=C(N)Nc2ccccc2)nc1Cc1ccccc1 | 17% | -6 | 81% (active) | inactive | inactive | inactive | inactive | – |
| COc1ccc2c(c1)C(C)(CCCN(C)C)C(=O)N2C (centres undefined) | 8% | -3 | 93% (active) | inactive | inactive | inactive | inactive | – |
| CCN(CC)CCNc1nccc(N(C)c2ccc(NC(=O)Nc3cc(C(F)(F)F)ccc3F)cc2)n1 | 74% (active) | 1 | 97% (active) | inactive | – | inactive | inactive | 25% |
| CCCCNC(=O)C1CCCN(C(=O)c2ccc(O)c(-c3ccc(Cl)c(Cl)c3)c2)C1 (centres undefined) | 3% | 2 | 83% (active) | inactive | inactive | inactive | inactive | – |
